High-throughput results: PubChem BioAssay, National Center for Advancing Translational Sciences (NCATS)
Shiga inhibitor – A qHTS for Small Molecule Inhibitors of Shiga Toxin; AID 2315, 2010; Vero cells, Shiga toxin protein synthesis inhibition reporter; 9.2% of 290,000 active; inhibition, % at 38.7 µM; in the data active means inhibition mostly above about 28%, no sharp cut-off; inactive means mostly below about 43%
AMA1-RON2 inh – qHTS for Inhibitors of AMA1-RON; Towards Development of Antimalarial Drug Lead: Primary Screen | Plasmodium falciparum AMA1 (3D7) - RON2 peptide interaction | AlphaScreen AMA1-biotinylated RON2 peptide binding | Potency, µM (titrated, usually from 58.2 µM), hits mostly inhibitors | 0.2% of 360,000 active; further: nearly all actives have a fitted effect of over 45% in size
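AMA1 (3D7) with his tag at 25 nM final met compounds first, then biotinylated RON2 peptide at 25 nM; detection used donor plus acceptor beads, 10 µg/mL apiece, read by AlphaScreen after 30 min at room temperature.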
Pf growth 96h – Primary qHTS for delayed death inhibitors of the malarial parasite plastid, 96 hour incubation. P. falciparum luciferase reporter growth, 96 h. Potency, µM (highest dose often 28.7 µM), most hits filed as inhibitors. 6.9% of 320,000 active. AID 504834, 2011
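Two parasite generations (96 h, 37 C, 5% CO2) of compound exposure in infected erythrocytes (0.05% parasitemia, 2% hematocrit). Luciferase-reporter P. falciparum; decreased luminescence indicates inhibited growth, aimed at apicoplast-acting delayed death.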
SARS PLpro yeast-1 – qHTS of Yeast-based Assay for SARS-CoV PLP. S. cerevisiae expressing SARS-CoV PLpro, growth rescue. Potency, µM (highest dose often 32.9 µM), most hits filed as activators. 0.19% of 330,000 active; calls by dose curve; further: nearly all actives have a fitted effect of over 55% in size
Pf growth 48h – Primary qHTS for delayed death inhibitors of the malarial parasite plastid, 48 hour incubation | P. falciparum luciferase growth in erythrocytes, 48 h | Potency, µM (top dose mostly 28.7 µM), hits mostly inhibitors | 5.9% of 310,000 active | AID 504832, 2011
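Compounds are pin-transferred into medium, infected erythrocytes (2% hematocrit, 0.1% parasitemia final) are added, and plates sit one parasite generation at 37 C in 5% CO2. Detection reagent is then added and luminescence measured.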
CHX counter – Cycloheximide Counterscreen for Small Molecule Inhibitors of Shiga Toxin. cell reporter, cycloheximide protein synthesis inhibition counterscreen. max response, %. 12% of 300,000 active. AID 2314, 2010; in the data active means max response mostly above about 13%, no sharp cut-off; inactive means mostly below about 14%; further: read at 38.3 µM for the half of the compounds with a filed dose
SARS PLpro yeast-2 – qHTS of Yeast-based Assay for SARS-CoV PLP: Hit Validation. shares compounds with SARS PLpro yeast-1. yeast expressing SARS-CoV PLpro, growth phenotype rescue. calls only. 19% of 1,000 active. AID 652038, 2013; call rule not given here
A number is an active result; i = inactive; ? = inconclusive; nt = no result shown; + = active, no number; ! = not confirmed by another sample; [ ] = another dose, or the depositor's remark. This is a sample that favours compounds with a hit; in the whole collection about 19% have one here. Unless noted, the call rests on the fitted dose curve; in most records, active means well fitted curve in the direction sought with a large enough effect; inconclusive means small, poorly fitted or top-dose-only effect, or another doubt; inactive means no such curve, though single readings can be large; an effect the other way counts as inactive or inconclusive.

SMILES | Shiga inhibitor | AMA1-RON2 inh | Pf growth 96h | SARS PLpro yeast-1 | Pf growth 48h | CHX counter | SARS PLpro yeast-2
CCCC(c1nnnn1CCOC)N(Cc1cc2cc(C)c(C)cc2[nH]c1=O)CC1CCCO1 (stereo not drawn) | i | i | ? | i | ? | i | nt
CC(C)C(=O)NC(c1cccs1)c1cc([N+](=O)[O-])c2cccnc2c1O (stereo not drawn) | i | i | i | ? | ? | i | i
CC(=Nc1ccccc1)C1=C(O)COC1=O | i | i | i | ? | nt | i | i
Cc1ccc(SCCCCN2C(=O)NC(C)(C)C2=O)cc1 | i | i | i | ? | i | i | i
N#Cc1nc(-c2ccc(F)cc2)oc1N1CCCC1 | i | i | 0.29µM | ? | i | i | i
Cc1cccc(NC(=S)N(CCN(C)C)C(C)c2ccccn2)c1 (stereo not drawn) | i | i | i | i | nt | i | nt
S=c1[nH]nc(-c2ccncc2)n1/N=C/c1ccccc1 | i | i | ? | ? | i | i | i
Cc1ccc(-n2nc3c(N4CCC(C(=O)NCc5ccc(C)o5)CC4)nnc(C)c3c2C)cc1 | i | i | 10.4µM | ? | ? | i | i
O=C(NNc1cc(Br)c(O)c(Br)c1)c1ccccc1 | i | i | i | i | i | i | nt
Cc1ccc(N=Nc2ccc(O)c3ncccc23)cc1 | i | i | ? | 4µM | 0.47µM | i | i
O=C(C=C(C(=O)c1ccccc1)c1ccccc1)c1ccccc1 | nt | i | nt | nt | nt | nt | nt
Cc1ccc(C)c(N2CCN(C(=O)C3CCCN(S(=O)(=O)c4c(C)[nH]c(=O)[nH]c4=O)C3)CC2)c1 (stereo not drawn) | i | i | i | 10µM | nt | i | i
Cc1ccc(NC(=O)/C=C/c2ccc3c(c2)OCO3)nc1 | 147.1 | i | ? | ? | i | 56.5 | i
NC(=O)c1c(N)[nH]c(C(=O)c2ccccc2)c1-c1ccncc1 | nt | i | nt | nt | nt | nt | nt
COc1ccc(CCN(C)C(=O)C(CCSC)NC(=O)c2ccco2)cc1OC (stereo not drawn) | nt | i | i | i | i | nt | nt
Cc1ccc(C(C)C)c(OCc2ccc(C(=O)N/N=C/c3cccc(O)c3O)cc2)c1 | + | i | 2.62µM | 2.82µM | 1.65µM | 28.7 | ?
Cc1nc(N/N=C\c2ccc3c(c2)OCO3)sc1C | nt | i | i | 7.08µM | i | 28.8 | +
N#CC1=C(N)Oc2c(c(=O)oc3ccccc23)C1c1cccnc1 (stereo not drawn) | i | i | ? | ? | i | i | i
CC(=O)NC(c1ccc(F)c(F)c1)c1nc(-c2cc3ccccc3o2)cs1 (stereo not drawn) | nt | i | nt | nt | nt | nt | nt
CCCn1c(NC(=O)c2cccc(C)c2C)nc2ccccc21 | i | i | 8.3µM | ? | nt | i | i
COc1cc(C(=O)NC(=S)NNC(=O)c2cnccn2)cc(OC)c1OC | i | i | ? | ? | 11.7µM | i | i
CCN1C[C@@H]2[C@@H]3C(=O)N(C)C(=O)[C@@H]3[C@](CC)(C1=O)N2C(=O)c1ccc(C)cc1 | nt | i | nt | nt | nt | nt | nt
O=C(NC1CCC(O)CC1)c1ccc(Br)o1 (stereo not drawn) | nt | i | nt | 4.47µM | nt | nt | i
O=C(Nc1ccccn1)c1ccc([N+](=O)[O-])o1 | 65.3 | i | ? | 10µM | ? | 32.8 | i
O=C1/C(=C/c2cccs2)N=C(c2cccs2)N1Nc1ccccc1 | i | i | nt | ? | i | i | i
SMILES | Shiga inhibitor | AMA1-RON2 inh | Pf growth 96h | SARS PLpro yeast-1 | Pf growth 48h | CHX counter | SARS PLpro yeast-2
CCc1sc(N)nc1-c1ccccc1 | i | i | ? | ? | i | i | i
CC1=NN(c2ccc(S(=O)(=O)O)cc2C)C(=O)C1 | i | i | i | i | i | i | nt
CN(C)C1CCN(Cc2cc(COCc3ccccc3)c3cccnc3c2O)C1 (stereo not drawn) | nt | nt | ? | 10µM! | 0.828µM | nt | ?
CCC(ONc1ccccc1C(F)(F)F)(C(=O)NN(C)C)c1ccccc1 (stereo not drawn) | nt | i | i | i | ? | nt | nt
CC/C(CC(c1ccccc1)c1c(O)c2ccccc2oc1=O)=N\NC(N)=S (stereo not drawn) | i | i | ? | 13µM | i | i | i
Cc1cscn1 | nt | i | i | ? | i | nt | i
CC(=O)C(Sc1nn(C)c(=S)s1)C(=O)Nc1ccccc1 (stereo not drawn) | 113 | i | ? | ? | i | 51 | i
Cc1ccc(S(=O)(=O)N(C)C[C@@H]2Oc3ccc(NC(=O)Nc4cccc5ccccc45)cc3C(=O)N([C@H](C)CO)C[C@H]2C)cc1 | nt | i | nt | 5µM | nt | nt | i
CN1C(=O)SC(Nc2ccccc2)C1=O (stereo not drawn) | i | i | ? | 12.6µM | i | i | i
O=C1C(=O)c2ccccc2-c2ccccc21 | i | i | ? | i | nt | i | nt
Cc1cccc(C)c1OCC(=O)N/N=C/c1cccn1C | i | i | ? | i | i | i | nt
Cc1cc(/C=N/NC(N)=S)c(C)n1-c1ccc(Cl)c(Cl)c1 | i | i | 11.7µM | ? | 13.1µM | i | i
Cc1ccc(C)c(N2CC(=O)N(c3cc(C)ccc3C)CC2=O)c1 | i | i | nt | ? | i | i | i
O=C(Nc1nccs1)NC(C(F)(F)F)C(F)(F)F | i | i | i | i | nt | i | nt
COc1cc(CN2C[C@@H](CO)O[C@@H](n3cnc4c(NC5CCCC5)ncnc43)C2)cc(OC)c1OC | nt | i | nt | nt | nt | nt | nt
Cc1ccc(S(=O)(=O)N(CCC(=O)O)Cc2ccc(Cl)cc2)cc1 | i | i | i | i | nt | i | nt
Cc1c(Cl)cccc1NC(=S)NCc1cccs1 | i | i | i | 14µM | ? | i | +
O=C(N/N=C/c1c(O)n(CCC2=CCCCC2)c(=O)[nH]c1=O)c1ccccc1 | i | i | ? | 10µM | i | 26.8 | i
O=C(c1cc([N+](=O)[O-])[nH]n1)N1CCSCC1 | i | i | i | i | i | i | nt
Cc1nn(CC(=O)Nc2c(C)n(C)n(-c3ccccc3)c2=O)c(C)c1[N+](=O)[O-] | i | i | ? | i | i | i | nt
Cc1ccc2oc(=O)c(/C=C(\O)C(C)(C)C)nc2c1 | i | i | i | i | ? | i | nt
COc1ccccc1N(CC(=O)N/N=C/c1c(O)ccc2ccccc12)S(C)(=O)=O | i | i | i | 11µM | i | i | +
CN(CC(=O)Nn1cnnc1)S(=O)(=O)c1ccc(Br)cc1 | i | i | i | 3.55µM | i | i | i
CCCNC(=O)C1(C)CCCN(Cc2cc(-c3ccccc3)n(C)n2)C1 (stereo not drawn) | nt | i | nt | nt | nt | nt | nt
CSCCC(NS(=O)(=O)c1ccccc1F)C(=O)NCc1ccncc1 (stereo not drawn) | nt | i | i | i | i | nt | nt
